For some assays here: Measured potencies and affinities stand elsewhere.

The target of assay [1] is T1, Methionyl-tRNA synthetase, putative (Leishmania donovani (strain BPK282A1)) (UniProt E9BF75).
T1 sequence (whole entry): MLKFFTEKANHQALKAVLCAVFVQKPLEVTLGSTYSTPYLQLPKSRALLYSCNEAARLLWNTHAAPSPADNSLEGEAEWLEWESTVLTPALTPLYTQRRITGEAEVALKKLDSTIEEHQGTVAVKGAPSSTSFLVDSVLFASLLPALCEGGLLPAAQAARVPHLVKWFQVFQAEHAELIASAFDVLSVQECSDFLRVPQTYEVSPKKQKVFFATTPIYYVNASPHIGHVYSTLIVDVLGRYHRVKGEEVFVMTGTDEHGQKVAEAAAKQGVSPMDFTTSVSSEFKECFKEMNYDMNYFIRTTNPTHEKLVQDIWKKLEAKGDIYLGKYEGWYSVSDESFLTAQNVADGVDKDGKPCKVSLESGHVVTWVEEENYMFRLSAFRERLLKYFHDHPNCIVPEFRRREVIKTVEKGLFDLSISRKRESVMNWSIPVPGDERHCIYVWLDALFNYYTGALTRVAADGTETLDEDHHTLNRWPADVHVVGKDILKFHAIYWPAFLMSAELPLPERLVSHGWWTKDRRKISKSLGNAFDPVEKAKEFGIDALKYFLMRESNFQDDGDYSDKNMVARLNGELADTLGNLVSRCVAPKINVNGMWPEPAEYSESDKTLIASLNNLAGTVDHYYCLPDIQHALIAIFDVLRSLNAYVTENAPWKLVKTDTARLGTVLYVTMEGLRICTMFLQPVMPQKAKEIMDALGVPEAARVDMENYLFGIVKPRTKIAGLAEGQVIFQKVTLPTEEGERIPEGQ
As to the kind of experiment: Leishmania donovani Methionine tRNA synthetase (LdMetRS):v7. Dose response assay. The class given is functional. On the set-up: conc 80 nM, time 150 minutes.

The target of assay [2] is Protein translocase subunit SecA (Escherichia coli (strain K12)) (UniProt P10408). As to the kind of experiment: Assay to Identify E. coli SecA ATPase Inhibitors. The class given is functional. On the set-up: scale not given: direction of the effect not stated beside the values. The conditions noted are these: 30 µM.
Protein translocase subunit SecA (Escherichia coli (strain K12)), sequence (P10408 whole entry): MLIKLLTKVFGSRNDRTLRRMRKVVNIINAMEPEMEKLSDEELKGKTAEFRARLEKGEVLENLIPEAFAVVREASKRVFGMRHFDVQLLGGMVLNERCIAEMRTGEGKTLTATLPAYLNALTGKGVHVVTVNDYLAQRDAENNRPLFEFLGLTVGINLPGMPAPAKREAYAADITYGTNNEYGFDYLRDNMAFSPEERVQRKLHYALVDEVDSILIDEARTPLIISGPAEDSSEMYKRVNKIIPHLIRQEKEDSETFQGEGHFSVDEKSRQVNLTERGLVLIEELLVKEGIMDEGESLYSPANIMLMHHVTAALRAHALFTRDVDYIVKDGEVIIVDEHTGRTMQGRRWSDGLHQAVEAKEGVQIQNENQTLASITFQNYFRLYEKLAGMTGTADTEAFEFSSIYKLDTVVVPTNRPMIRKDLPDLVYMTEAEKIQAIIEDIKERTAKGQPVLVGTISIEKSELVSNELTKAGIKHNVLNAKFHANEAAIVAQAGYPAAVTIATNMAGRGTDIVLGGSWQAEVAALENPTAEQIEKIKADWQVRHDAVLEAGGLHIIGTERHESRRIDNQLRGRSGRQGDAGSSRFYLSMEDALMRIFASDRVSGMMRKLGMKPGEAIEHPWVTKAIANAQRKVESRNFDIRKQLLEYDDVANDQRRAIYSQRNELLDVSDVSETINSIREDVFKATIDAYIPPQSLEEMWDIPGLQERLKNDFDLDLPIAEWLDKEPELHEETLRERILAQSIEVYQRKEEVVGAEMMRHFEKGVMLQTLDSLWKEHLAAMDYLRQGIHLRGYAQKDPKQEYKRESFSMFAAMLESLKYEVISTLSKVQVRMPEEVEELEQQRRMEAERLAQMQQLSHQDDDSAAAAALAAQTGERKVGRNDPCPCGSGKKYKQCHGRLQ
Assay [3] has as its target T2, Ubiquitin-activating enzyme e1, putative (Leishmania donovani (strain BPK282A1)) (UniProt E9BSI1).
T2 sequence (whole entry): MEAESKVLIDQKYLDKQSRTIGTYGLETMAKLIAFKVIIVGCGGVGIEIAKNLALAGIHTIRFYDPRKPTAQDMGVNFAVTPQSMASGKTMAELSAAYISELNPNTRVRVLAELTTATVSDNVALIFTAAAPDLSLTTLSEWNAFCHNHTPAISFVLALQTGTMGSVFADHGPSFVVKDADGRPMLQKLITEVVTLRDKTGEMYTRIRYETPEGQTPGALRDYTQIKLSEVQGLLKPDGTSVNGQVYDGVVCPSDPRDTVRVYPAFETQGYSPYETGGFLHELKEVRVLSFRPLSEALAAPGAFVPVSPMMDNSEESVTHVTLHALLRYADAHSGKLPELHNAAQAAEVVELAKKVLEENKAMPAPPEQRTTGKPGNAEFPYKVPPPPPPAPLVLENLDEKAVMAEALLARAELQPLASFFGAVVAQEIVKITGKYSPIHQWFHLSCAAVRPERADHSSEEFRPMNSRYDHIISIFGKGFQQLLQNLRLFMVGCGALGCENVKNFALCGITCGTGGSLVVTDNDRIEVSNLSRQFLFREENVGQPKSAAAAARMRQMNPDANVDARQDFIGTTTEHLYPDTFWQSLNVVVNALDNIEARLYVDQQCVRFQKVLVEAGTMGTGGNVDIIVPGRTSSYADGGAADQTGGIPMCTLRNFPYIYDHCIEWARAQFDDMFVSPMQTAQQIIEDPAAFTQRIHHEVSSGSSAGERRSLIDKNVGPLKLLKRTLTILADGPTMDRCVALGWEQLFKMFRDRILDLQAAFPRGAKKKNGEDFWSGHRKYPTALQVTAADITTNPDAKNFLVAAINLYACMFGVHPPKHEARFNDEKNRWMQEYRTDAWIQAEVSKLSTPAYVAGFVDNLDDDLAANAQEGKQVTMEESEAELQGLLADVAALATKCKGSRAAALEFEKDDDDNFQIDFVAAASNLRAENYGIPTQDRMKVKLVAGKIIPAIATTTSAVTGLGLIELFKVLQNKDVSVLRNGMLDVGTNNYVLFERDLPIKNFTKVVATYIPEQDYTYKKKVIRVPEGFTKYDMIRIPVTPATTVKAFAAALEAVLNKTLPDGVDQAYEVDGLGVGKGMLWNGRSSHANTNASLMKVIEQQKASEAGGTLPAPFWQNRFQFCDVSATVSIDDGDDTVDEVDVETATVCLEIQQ
As to the kind of experiment: Leishmania donovani Ubiquitin Activating Enzyme (LdE1). The class given is functional. More on the design: scale not given: direction of the effect not stated beside the values. The conditions noted are these: 30 µM.

Assay [4] concerns the target T3, Aspartate--tRNA(Asp/Asn) ligase (Mycobacterium tuberculosis (strain ATCC 25618 / H37Rv)) (UniProt P9WFW3). Also: in the data most compounds retested in dose-response had high values.
T3 sequence (whole entry): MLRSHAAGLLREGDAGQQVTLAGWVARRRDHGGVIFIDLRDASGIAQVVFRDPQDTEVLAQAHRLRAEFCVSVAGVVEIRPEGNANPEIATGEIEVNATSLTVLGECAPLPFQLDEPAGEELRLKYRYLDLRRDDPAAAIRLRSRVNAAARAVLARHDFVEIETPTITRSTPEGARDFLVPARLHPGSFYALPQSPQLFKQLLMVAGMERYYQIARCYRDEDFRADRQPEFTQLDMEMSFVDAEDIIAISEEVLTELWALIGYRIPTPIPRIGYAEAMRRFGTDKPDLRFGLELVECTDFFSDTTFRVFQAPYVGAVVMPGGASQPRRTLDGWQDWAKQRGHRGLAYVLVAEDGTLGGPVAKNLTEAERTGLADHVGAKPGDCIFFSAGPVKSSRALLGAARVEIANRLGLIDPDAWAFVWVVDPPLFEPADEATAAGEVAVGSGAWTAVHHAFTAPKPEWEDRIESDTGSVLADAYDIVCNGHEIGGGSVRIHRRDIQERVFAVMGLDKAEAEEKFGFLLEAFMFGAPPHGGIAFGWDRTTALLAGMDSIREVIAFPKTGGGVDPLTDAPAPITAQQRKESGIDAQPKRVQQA
As to the kind of experiment: Assay for Asp RNA synthetase-1 from Mycobacterium tuberculosis. The class given is functional. More on the design: scale not given: direction of the effect not stated beside the values. Particulars: 30 µM.

In assay [5] the target is AMP-activated protein kinase, AMPK (Homo sapiens) (UniProt P54646+O43741+P54619+Q9UGJ0+Q9Y478+Q13131+Q9UGI9). Nature of the assay: AMP-dependent Kinase enzyme assay. An in vitro enzyme assay that detects ADP turnover that is directly proportional to AMPK activity. This uses naive AMPK that is activated during the assay with MK-8722. The class given is functional. The conditions noted are these: 30 µM. On the set-up: scale not given: direction of the effect not stated beside the values.

Assay [6] deals with Sialic acid-binding Ig-like lectin 9 (Homo sapiens) (UniProt Q9Y336). As to the kind of experiment: Hs-Siglec9 ALPHAscreen SOP 20170721. More on the design: scale not given: direction of the effect not stated beside the values. Particulars: 10 µM. A general note: Alpha assays give light when donor and acceptor beads are brought close together.
Sialic acid-binding Ig-like lectin 9 (Homo sapiens), sequence (Q9Y336 whole entry): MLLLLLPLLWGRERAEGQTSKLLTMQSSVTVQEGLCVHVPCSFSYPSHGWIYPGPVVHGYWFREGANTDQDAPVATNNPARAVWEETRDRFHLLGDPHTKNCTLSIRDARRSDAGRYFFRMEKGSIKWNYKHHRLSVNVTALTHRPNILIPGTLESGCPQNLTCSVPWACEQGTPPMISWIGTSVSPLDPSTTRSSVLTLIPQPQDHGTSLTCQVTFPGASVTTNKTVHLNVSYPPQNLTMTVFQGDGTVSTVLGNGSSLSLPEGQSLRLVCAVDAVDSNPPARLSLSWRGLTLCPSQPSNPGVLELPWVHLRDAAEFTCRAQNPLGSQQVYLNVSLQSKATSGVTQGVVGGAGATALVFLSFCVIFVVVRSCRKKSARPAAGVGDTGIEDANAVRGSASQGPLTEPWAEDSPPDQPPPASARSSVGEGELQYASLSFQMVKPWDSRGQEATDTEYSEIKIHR
The next assay deals with Trypanosoma cruzi. Nature of the assay: Trypanosoma cruzi phosphomannomutase and mannose-1-phosphate guanylyltransferase assay. The class given is functional. Particulars: 10 µM. More on the design: scale not given: direction of the effect not stated beside the values.
Assay [7] addresses T4, Arginase-2, mitochondrial (Homo sapiens) (UniProt P78540).
T4 sequence (whole entry): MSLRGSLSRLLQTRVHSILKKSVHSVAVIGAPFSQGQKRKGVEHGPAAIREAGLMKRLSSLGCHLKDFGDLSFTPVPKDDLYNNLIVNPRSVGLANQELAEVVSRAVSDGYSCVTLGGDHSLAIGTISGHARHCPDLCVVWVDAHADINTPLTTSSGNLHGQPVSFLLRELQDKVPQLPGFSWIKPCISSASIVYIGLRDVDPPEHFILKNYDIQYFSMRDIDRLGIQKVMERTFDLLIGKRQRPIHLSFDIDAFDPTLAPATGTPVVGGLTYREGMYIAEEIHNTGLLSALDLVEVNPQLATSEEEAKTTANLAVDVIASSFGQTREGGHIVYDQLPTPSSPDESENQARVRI
Nature of the assay: in vitro enzyme assay to detect the production of urea directly proportional to the activity of Arginase II. The class given is functional. More on the design: scale not given: in the data most compounds retested in dose-response had high values. The conditions noted are these: 33.3 µM.

The target in assay [8] is T5, Proteasome subunit beta (Trypanosoma cruzi) (UniProt O96673).
T5 sequence (whole entry): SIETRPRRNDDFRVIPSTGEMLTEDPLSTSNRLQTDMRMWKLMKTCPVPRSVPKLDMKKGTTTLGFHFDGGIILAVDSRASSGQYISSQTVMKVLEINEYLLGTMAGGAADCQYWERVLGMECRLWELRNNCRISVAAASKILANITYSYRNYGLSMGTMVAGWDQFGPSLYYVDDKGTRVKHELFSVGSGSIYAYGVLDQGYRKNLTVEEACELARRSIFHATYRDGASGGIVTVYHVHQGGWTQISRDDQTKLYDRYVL
As to the kind of experiment: Trypanosoma cruzi proteasome chymotrypsin-like activity (TcProtChymo) assay. More on the design: scale not given: in the data most compounds retested in dose-response had high values. Particulars: 9.37 µM. The class given is functional.

For the next assay, the species on record is Homo sapiens. Nature of the assay: To identify inhibition of the IFN signalling (Jak-Stat) pathway via expression of an eGFP reporter gene under the control of an IFN-stimulated response element (ISRE) containing MxA promoter. The class given is functional. On the set-up: scale not given: direction of the effect not stated beside the values. The conditions noted are these: 30 µM.

For assay [9], the target named is Shiga toxin 2 (Escherichia coli O157:H7) (UniProt P09385+P09386). Nature of the assay: E. coli 0.157:H7 Shiga Toxin SOP - stx2 screening assay. More on the design: scale not given: direction of the effect not stated beside the values. The class given is functional. The conditions noted are these: 30 µM.
Assay [10] has as its target T6, Tyrosyl-tRNA synthetase, putative (Trypanosoma cruzi (strain CL Brener)) (UniProt Q4DSP6).
T6 sequence (whole entry): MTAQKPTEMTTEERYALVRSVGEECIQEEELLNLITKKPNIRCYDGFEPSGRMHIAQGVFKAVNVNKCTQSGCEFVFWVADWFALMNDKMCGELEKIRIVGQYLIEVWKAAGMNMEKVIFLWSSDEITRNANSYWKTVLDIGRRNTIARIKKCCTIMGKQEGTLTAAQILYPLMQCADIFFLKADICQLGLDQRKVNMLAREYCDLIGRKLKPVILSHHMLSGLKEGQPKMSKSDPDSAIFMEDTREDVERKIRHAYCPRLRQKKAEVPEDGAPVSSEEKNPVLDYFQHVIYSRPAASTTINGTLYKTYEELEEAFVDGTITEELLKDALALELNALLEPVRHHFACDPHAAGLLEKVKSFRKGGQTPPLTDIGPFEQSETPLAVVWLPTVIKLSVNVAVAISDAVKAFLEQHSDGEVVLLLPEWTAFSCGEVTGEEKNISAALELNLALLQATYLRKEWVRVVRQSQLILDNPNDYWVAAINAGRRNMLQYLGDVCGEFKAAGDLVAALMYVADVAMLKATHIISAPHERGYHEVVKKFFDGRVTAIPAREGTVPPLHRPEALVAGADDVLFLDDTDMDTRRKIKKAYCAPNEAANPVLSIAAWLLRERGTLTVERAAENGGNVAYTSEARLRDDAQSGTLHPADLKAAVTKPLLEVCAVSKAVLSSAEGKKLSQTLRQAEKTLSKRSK
As to the kind of experiment: Trypanosoma cruzi tyrosyl tRNA synthetase (TcYRS) _High Tyrosine SOP. The class given is functional. On the set-up: scale not given: in the data most compounds retested in dose-response had high values. The conditions noted are these: 30 µM.

The target of assay [11] is T6, Tyrosyl-tRNA synthetase, putative (Trypanosoma cruzi (strain CL Brener)). Nature of the assay: Trypanosoma cruzi tyrosyl tRNA synthetase (TcYRS) SOP. The class given is functional. More on the design: scale not given: direction of the effect not stated beside the values. The conditions noted are these: 30 µM.
For assay [12], the target named is Chromo domain-containing protein 1 (Saccharomyces cerevisiae (strain ATCC 204508 / S288c) (Baker's yeast)) (UniProt P32657). Nature of the assay: ScCHD-1 Enzyme Inhibition Assay. The class given is functional. On the set-up: scale not given: in the data most compounds retested in dose-response had high values. The conditions noted are these: 30 µM.
Chromo domain-containing protein 1 (Saccharomyces cerevisiae (strain ATCC 204508 / S288c) (Baker's yeast)), sequence (P32657 whole entry, the tested form may be a part): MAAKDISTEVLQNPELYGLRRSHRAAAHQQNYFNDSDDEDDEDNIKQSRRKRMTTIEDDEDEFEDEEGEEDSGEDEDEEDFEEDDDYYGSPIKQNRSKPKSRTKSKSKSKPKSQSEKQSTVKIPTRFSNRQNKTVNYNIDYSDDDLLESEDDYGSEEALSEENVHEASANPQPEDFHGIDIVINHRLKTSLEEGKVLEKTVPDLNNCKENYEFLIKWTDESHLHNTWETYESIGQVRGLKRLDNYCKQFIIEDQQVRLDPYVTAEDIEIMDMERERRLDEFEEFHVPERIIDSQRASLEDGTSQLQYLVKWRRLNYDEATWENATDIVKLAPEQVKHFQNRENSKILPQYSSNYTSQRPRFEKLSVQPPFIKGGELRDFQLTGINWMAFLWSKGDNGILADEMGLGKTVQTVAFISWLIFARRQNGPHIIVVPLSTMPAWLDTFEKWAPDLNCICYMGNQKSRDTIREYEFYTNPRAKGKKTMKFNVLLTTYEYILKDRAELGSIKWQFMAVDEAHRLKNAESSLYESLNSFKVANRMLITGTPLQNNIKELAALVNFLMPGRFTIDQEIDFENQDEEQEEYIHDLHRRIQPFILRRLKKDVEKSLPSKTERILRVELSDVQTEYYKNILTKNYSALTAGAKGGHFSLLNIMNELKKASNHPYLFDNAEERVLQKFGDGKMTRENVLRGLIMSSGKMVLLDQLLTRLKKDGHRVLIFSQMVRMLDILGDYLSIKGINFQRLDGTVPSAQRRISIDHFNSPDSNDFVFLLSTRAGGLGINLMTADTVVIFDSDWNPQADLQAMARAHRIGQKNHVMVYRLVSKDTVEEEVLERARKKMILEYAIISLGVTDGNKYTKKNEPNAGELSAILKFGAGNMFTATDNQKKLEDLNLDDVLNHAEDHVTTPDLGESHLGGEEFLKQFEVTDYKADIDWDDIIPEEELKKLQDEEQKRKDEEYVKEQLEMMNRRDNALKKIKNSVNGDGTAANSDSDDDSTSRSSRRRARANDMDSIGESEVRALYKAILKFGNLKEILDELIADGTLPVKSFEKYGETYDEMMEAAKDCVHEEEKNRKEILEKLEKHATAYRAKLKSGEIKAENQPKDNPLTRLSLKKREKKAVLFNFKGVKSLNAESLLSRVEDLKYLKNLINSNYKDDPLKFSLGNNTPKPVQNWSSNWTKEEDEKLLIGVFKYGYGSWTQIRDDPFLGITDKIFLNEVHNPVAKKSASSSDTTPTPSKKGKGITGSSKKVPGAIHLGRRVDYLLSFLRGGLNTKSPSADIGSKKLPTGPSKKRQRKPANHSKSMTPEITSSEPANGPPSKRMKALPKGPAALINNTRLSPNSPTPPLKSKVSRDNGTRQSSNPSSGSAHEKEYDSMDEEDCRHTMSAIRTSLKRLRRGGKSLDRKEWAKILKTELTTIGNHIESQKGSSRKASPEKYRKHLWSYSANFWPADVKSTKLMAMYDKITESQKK

As for `Cn1cc(C(=O)Nc2ccccc2)c2ccccc21`, the PXC50 in [1] (MAX_EFFECT 6.666666667) was below 4.

Regarding `CN1CCCC(c2n[nH]c3ncccc23)C1` (centres undefined), the Percent Effect in [2] was -3.58%; in [3], -1.35%; in [4] it was -7.01%; in assay [5] it was 6.99%; in assay [6] it was 2.48%; in the assay with Trypanosoma cruzi, -0.198%. In addition, the Percent Effect in assay [7] was -0.232%; in assay [8], 5.93%; in the assay filed under Homo sapiens, -5.01%; in [9] it was 1.35%; in assay [10] it was 2.15%; in assay [11], 1.3%. Also, in assay [12], the Percent Effect is 6.39%.

In the case of `COC(=O)Nc1cc(Cl)cc(Cl)c1`, the PXC50 in assay [1] (MAX_EFFECT 8.423326134) and in [1] (MAX_EFFECT 23.76425856) was below 3 each time.

Regarding `COCC(=O)NC(C)Cc1cccc(OC)c1` (centres undefined), the Percent Effect in [2] is -1.72%; in [3] it was 13.2%; in assay [4], -2.52%; in [5], 3.57%; in [6], 6.63%; in the assay on Trypanosoma cruzi, 6.77%. Besides, the Percent Effect was -0.383% in assay [7]; 11.5% in assay [8]; 8.48% in the assay listed under Homo sapiens; 24.3% in assay [9]; 10.3% in assay [10]; 21.9% in assay [11]. The Percent Effect in assay [12] is -8.88%.

Source of the values: ChEMBL document CHEMBL3988442, “University of Dundee, Small-Polar-MMV Screening Library” (2021).
